The structures appear in SMILES notation. Inconclusive results are not listed. Where a call stands in place of a potency, no number is given. Calls of active or inactive are those of the source. The call rests on the fitted dose curve; in most records, active means well fitted cell-killing curve with a large enough effect in the repeat runs; inconclusive means weak or mixed curves, or effect the other way; inactive means flat fitted curve, though single readings scatter.

The test in a line: qHTS RealTime-Glo MT Cell Viability Assay in HEK293 cells - 0 hour (AID 1224880). Further: top concentration of the series differs between compounds; nearly all actives have a fitted effect of over 45% in size. The conditions noted are these: RealTime-Glo luminescence; series mostly up to 76.8 µM. The text has this: U.S. Tox21 Program National Center for Advancing Translational Sciences [NCATS] NIH Chemical Genomics Center [NCGC] U.S. Environmental Protection Agency [EPA] National Institutes of Environmental Health Sciences [NIEHS] National Toxicology Program [NTP] U.S. Food and Drug Administration [FDA] Tox21 Assay Overview: Measure of cell viability is critical in the cell-base assay. Analysis of cell viability is necessary for the characterization of cell responses to cytotoxic drugs and environmental stress. A RealTime-Glo MT Cell Viability Assay to monitor cell viability in real time of continues cell culture during 40 hours of compound treatment was used to screen Tox21 10K library compounds in Hek293 cells. The RealTime-Glo MT Cell Viability Assay is a nonlytic, homogeneous, bioluminescent method to measure cell viability in real time using a simple, plate-based method. The assay involves adding NanoLuc luciferase and a cell-permeant prosubstrate to cells in culture. Viable cells reduce the proprietary prosubstrate to generate a substrate for NanoLuc luciferase. This substrate diffuses from cells into the surrounding culture medium, where it is rapidly used by the NanoLuc Enzyme to produce a luminescent signal. The signal correlates with the number of viable cells, making the assay well suited for cytotoxicity studies.
Tox21 Assay Protocol Summary: The mixture of Hek293 cell suspension and reagents were dispensed at 600cells/6 ul/well in 1536-well tissue culture treated black solid bottom plates using a Multidrop dispenser. After the assay plates were incubated at a 37 C/5% CO2 incubator for 5 hours, 23 nL of compounds dissolved in DMSO, positive and negative controls was transferred to the assay plate by a pintool work station. The plates were incubated at 37 C for 40 hours. The luminescence intensity were measured at 0h, 8h, 16h, 24h, 32h and 40h time points using ViewLux plate reader during compound treatment.
On to `NC(=O)N/N=C/c1ccc([N+](=O)[O-])o1`, for which the Potency result was “inactive”.

In the case of `CC(=O)/C=C/C1=C(C)CCCC1(C)C`, the Potency result was “inactive”.

`CC1(C)O[C@@H]2[C@@H](CO[C@@]3(COS(N)(=O)=O)OC(C)(C)O[C@@H]23)O1`: the Potency result is “inactive”.

In the case of `Nc1cccc(N)c1`, the Potency entry is “inactive”.

On to `CCn1cc(C(=O)O)c(=O)c2ccc(C)nc21`, for which the Potency entry was “inactive”.

With `CN(C)Cc1cc(CN(C)C)c(O)c(CN(C)C)c1`, the Potency entry was “inactive”.

With `NC(=O)c1ccc([N+](=O)[O-])cc1Cl`, the Potency result was “inactive”.

Turning to `CCCCCCCCOc1ccc(C(=O)c2ccccc2)c(O)c1`, the Potency entry was “inactive”.

On to `CC(C)(C)CC(C)(C)c1ccc(O)c(-n2nc3ccccc3n2)c1`, for which the Potency entry is “inactive”.

In the case of `O=c1cc[nH]c(=O)[nH]1`, the Potency result was “inactive”.

With `O=C1CCCCCN1`, the Potency result is “inactive”.

In the case of `NC(=O)NO`, the Potency entry is “inactive”.

`Cn1cnc2c1c(=O)[nH]c(=O)n2C`: the Potency entry is “inactive”.

For the compound `CC(C)Cc1ccc(C(C)C(=O)O)cc1` (stereo not given), the Potency result is “inactive”.

Take `C=C(C)C(N)=O`: the Potency result was “inactive”.

For the compound `Cc1cccc(Nc2cc(Cl)nc(SCC(=O)O)n2)c1C`, the Potency entry is “inactive”.

As for `CCOC(=O)C(C)(C)Oc1ccc(Cl)cc1`, the Potency result was “inactive”.

As for `C/C=C/c1ccc(O)c(OC)c1`, the Potency result is “inactive”.

Consider `C=CCOC(=O)CC(C)C`, for which the Potency result is “inactive”.

With `COc1ccccc1NC(=O)CC(C)=O`, the Potency result is “inactive”.

On to `CC(=O)OC/C=C(C)/C=C/C=C(C)/C=C/C1=C(C)CCCC1(C)C`, for which the Potency result was “inactive”.

As to `CCCCOCCOCCSC#N`, the Potency result is “inactive”.

In the case of `COc1cc2c(c(OC)c1OC)-c1ccc(OC)c(=O)cc1[C@@H](NC(C)=O)CC2`, the Potency entry was “inactive”.

On to `CC1=C(/C=C/C(C)=C/C=C/C(C)=C/C(=O)O)C(C)(C)CCC1`, for which the Potency entry was “inactive”.

Consider `CCCCC/C(C=O)=C\c1ccccc1`, for which the Potency result was “inactive”.

In the case of `CCOCCO`, the Potency result is “inactive”.

As to `Nc1ccc(N=Nc2ccccc2)c(N)n1`, the Potency result was “inactive”.

With `O=C(OCc1ccccc1)c1ccccc1`, the Potency result was “inactive”.

As for `Cc1cnc(NC(=O)C2=C(O)c3ccccc3S(=O)(=O)N2C)s1`, the Potency result is “inactive”.

Turning to `COC(=O)c1ccc(C=O)cc1`, the Potency entry was “inactive”.

Turning to `O=[N+]([O-])c1ccc(O)cc1`, the Potency entry was “inactive”.

As to `C[C@]12C=CC(=O)C=C1CC[C@@H]1[C@@H]2C(=O)C[C@@]2(C)[C@H]1CC[C@]2(O)C(=O)CO`, the Potency result is “inactive”.

On to `C#C[C@]1(O)CC[C@H]2[C@@H]3CCc4cc(O)ccc4[C@H]3CC[C@@]21C`, for which the Potency entry is “inactive”.

As for `COc1ccc(O)cc1`, the Potency entry is “inactive”.

For the compound `CC1=NN(c2ccccc2)C(=O)C1`, the Potency entry was “inactive”.

As to `CC(C)=CCC/C(C)=C/CO`, the Potency entry was “inactive”.

Consider `Cc1cccc(C)c1O`, for which the Potency entry was “inactive”.

Consider `Cc1cccc2ccccc12`, for which the Potency result is “inactive”.

In the case of `CN/C(=C\[N+](=O)[O-])NCCSCc1ccc(CN(C)C)o1`, the Potency entry is “inactive”.

Take `OC[C@@H](O)[C@@H](O)[C@H](O)[C@H](O)CO`: the Potency result is “inactive”.

Values taken from PubChem BioAssay (Tox21).
